Experimental data taken from PubChem BioAssay AID1779 (Sanford-Burnham Center for Chemical Genomics, 2009).
Hit rate of the full screen: of about 290,000 compounds, about 160 (0.055%) were called active. This is one part of a sample in which actives are shown more often than they occur. Rule as the data show it: active = inhibition above about 50%; inactive = the rest.

target: Tyrosine-protein phosphatase non-receptor type 22 (Homo sapiens) (UniProt Q9Y2R2); assay: inhibitors of LYP phosphatase, biochemical, fluorescence intensity, uHTS (AID 1779); conditions: recombinant LYP phosphatase, at 11.5 µM, hits give high values;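 also: plate controls were vehicle with enzyme for no effect and no enzyme for full effect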
Sequence (Q9Y2R2 whole entry, looked up): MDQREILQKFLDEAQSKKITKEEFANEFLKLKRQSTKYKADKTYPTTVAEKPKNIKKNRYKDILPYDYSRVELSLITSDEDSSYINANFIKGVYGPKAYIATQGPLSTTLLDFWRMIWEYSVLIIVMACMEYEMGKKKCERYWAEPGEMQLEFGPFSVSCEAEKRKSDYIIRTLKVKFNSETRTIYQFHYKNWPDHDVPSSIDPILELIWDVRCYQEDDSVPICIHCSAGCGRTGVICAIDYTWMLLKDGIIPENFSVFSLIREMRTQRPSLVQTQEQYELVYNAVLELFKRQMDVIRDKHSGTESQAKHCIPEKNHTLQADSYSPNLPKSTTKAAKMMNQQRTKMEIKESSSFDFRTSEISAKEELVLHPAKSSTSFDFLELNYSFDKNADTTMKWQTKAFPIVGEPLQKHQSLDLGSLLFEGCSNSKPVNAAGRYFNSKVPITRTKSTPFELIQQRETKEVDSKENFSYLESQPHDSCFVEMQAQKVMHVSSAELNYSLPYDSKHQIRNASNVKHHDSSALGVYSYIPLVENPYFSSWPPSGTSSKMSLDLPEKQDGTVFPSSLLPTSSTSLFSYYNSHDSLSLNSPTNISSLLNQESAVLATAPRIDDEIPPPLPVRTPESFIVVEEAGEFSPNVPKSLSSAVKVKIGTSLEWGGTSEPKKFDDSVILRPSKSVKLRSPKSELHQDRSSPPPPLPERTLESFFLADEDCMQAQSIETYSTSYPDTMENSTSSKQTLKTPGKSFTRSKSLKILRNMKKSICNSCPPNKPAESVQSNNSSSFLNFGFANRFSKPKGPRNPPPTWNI

Row | SMILES | inhibition
1 | CC(C)n1c(C(=O)OCC(=O)NCc2ccc3c(c2)OCO3)cc2occc21 | 59.5% (active)
2 | CCCc1cc(-c2n[nH]c(=S)n2CC)cs1 | -1.3% (inactive)
3 | O=C(O)C1CCC(N2C(=O)C3CCCCC3C2=O)CC1 (stereo not given) | -12.2% (inactive)
4 | COc1ccc(Cc2nnc(NC(=O)c3ccccc3F)s2)cc1OC | 66.6% (active)
5 | O=C(O)CCCNc1cc(N2CCN(C(=O)c3ccco3)CC2)c2noc3c2c1C(=O)c1ccccc1-3 | 2.4% (inactive)
6 | CC(=O)c1sc(NC(=O)C(C)Oc2ccc3c(C)cc(=O)oc3c2)nc1C (stereo not given) | -5.1% (inactive)
7 | Cc1ccc(N=Nc2c(O)n(CN3CCOCC3)c3ccccc23)cc1 | 72% (active)
8 | Clc1ccc2nc(-c3ccc(Br)s3)cn2c1 | -4.3% (inactive)
9 | COc1ccc(NC(=S)N(CCN(C)C)C(C)c2ccncc2)cc1Cl (stereo not given) | -7.3% (inactive)
10 | c1ccc2c(CN3CCOCC3)csc2c1 | -4.5% (inactive)
11 | C#CCOc1ccc(/C=N/NC(=O)c2cccnc2)cc1OCC | 1.2% (inactive)
12 | CCOC(=O)CC1(NC(=O)c2cc(COc3cncc(Cl)c3)on2)CCCCC1 | 54.6% (active)
13 | Cc1ccc(S(=O)(=O)c2nc(-c3ccccc3)oc2NCCCN2CCOCC2)cc1 | 3.6% (inactive)
14 | N#Cc1c(/N=C\c2ccc(O)c([N+](=O)[O-])c2)sc2c1CCCC2 | 7.9% (inactive)
15 | C=CCC(C(=O)OC)(C(=O)OC)c1ccccc1[N+](=O)[O-] | -9.5% (inactive)
16 | CC(=O)Nc1cccc(NC(=O)c2c(-c3ccccc3Cl)noc2C)c1 | -3.7% (inactive)
17 | O=C(CSc1ccc2c(c1)OCCO2)Nc1ccc(Cl)cn1 | -8.6% (inactive)
18 | CCNC(=S)N/N=C(\C)c1ccc2ccccc2c1OC(F)F | 4% (inactive)
19 | O=C(O)c1ccccc1NC(=O)c1cc(-c2ccccc2)nc2ccccc12 | -12.6% (inactive)
20 | NC(=O)c1nn(-c2ccccc2)nc1NC(=O)CSc1nnnn1-c1ccc(Cl)cc1 | 5.7% (inactive)

Row | SMILES | inhibition
21 | Cn1c(SCC(=O)N2CCN(c3ccccc3)CC2)nnc1-c1ccco1 | -8.2% (inactive)
22 | CC(NC(=O)CN1CCN(c2ccccc2F)CC1)c1ccccc1 (stereo not given) | -13% (inactive)
23 | COC(=O)C(C(=O)NCC1CCCO1)C1CCCCCC1 (stereo not given) | 86.6% (active)
24 | Cc1ccc2[nH]c(=O)cc(C(=O)OCC(=O)c3ccc(F)cc3)c2c1 | 1.2% (inactive)
25 | COC(=O)c1ccc(CSc2nc(-c3ccccc3)cs2)o1 | -2.6% (inactive)
26 | CC(C)=NOCc1ccc(-c2cn([C@@H]3COC[C@H]3O)nn2)cc1 | -2.9% (inactive)
27 | Cc1ccc(-n2cc(CN3CCN(C(=O)c4ncn[nH]4)CC3)c(-c3ccc(F)cc3)n2)cc1 | -3.9% (inactive)
28 | CCN(CC)S(=O)(=O)c1ccc(N2CCOCC2)c(NC(=O)Cc2cccc3ccccc23)c1 | -0.8% (inactive)
29 | COc1ccc(N(C(=O)CNC(=O)c2ccco2)C(C(=O)NCC2CCCO2)c2ccccc2)cc1 (stereo not given) | -11.7% (inactive)
30 | COc1cc(/C=N/n2c(-c3ccccc3)n[nH]c2=S)cc(OC)c1OC | -1.8% (inactive)
31 | CN1CCN(c2ccccc2NC(=O)Cc2ccc(Cl)cc2)CC1 | -9.1% (inactive)
32 | COc1ccc(Cl)cc1NC(=S)N1CCCC1 | -2% (inactive)
33 | Fc1ccccc1Cn1nnc2c(NCCc3ccccn3)ncnc21 | -5.2% (inactive)
34 | CN(CC(=O)Nc1ccc(F)cc1)C(=O)CSc1nc2ncc(Cl)cc2[nH]1 | -4.4% (inactive)
35 | NC(=O)c1nc(-c2cccs2)nc2c1[nH]c(=O)n2-c1ccc(F)cc1 | -3.8% (inactive)
36 | COc1ccc(CNC(=O)c2cc(-c3ccccc3O)n[nH]2)cc1 | 53.5% (active)
37 | O=C(CCCCn1c(=O)c2ccccc2n(Cc2ccccc2)c1=O)NC1CCN(Cc2ccccc2)CC1 | -1.4% (inactive)
38 | CCOC(=O)CC1(NC(=O)c2cc(COc3ccc(F)c(F)c3)on2)CCCCC1 | -5.7% (inactive)
39 | CCN(CCO)Cc1csc2ccc(C(C)(C)C)cc12 | 52.5% (active)
40 | O=C1OC(c2ccc(Br)cc2)=N/C1=C\c1ccco1 | 63.7% (active)

Row | SMILES | inhibition
41 | Cc1ccnc(NCc2c(O)ccc3ccccc23)c1 | -11.3% (inactive)
42 | COc1ccc(C(=O)n2ncc(C#N)c2N)cc1 | -0.2% (inactive)
43 | O=C(Nc1ccc2c(c1)OCO2)c1ccccc1SCC(=O)N1CCCC1 | 0.1% (inactive)
44 | COc1ccc(N(CC(=O)NCCSC(C)(C)C)S(C)(=O)=O)c(OC)c1 | -6.6% (inactive)
45 | CCNS(=O)(=O)c1cc(S(C)(=O)=O)ccc1Cl | 85.1% (active)
46 | N=c1c(S(=O)(=O)c2ccc(Br)cc2)cc2c(=O)n3ccccc3nc2n1Cc1ccccc1 | -5.4% (inactive)
47 | C=CCN(CC=C)C(=S)NC(=O)/C=C/c1ccccc1 | 2.6% (inactive)
48 | O=C(O)C1Nc2c(O)cccc2C2C=CCC12 (stereo not given) | 52% (active)
49 | CC(=O)c1cccc(NC(=O)NC(C)c2ccc3c(c2)OCO3)c1 (stereo not given) | -12.5% (inactive)
50 | COc1ccc(NC(=O)CC2C(=O)N(Cc3ccccc3)C(=S)N2CCN2CCOCC2)cc1 (stereo not given) | -3.6% (inactive)
51 | C[C@H](NC(=O)Nc1cccc(C(F)(F)F)c1)C(=O)O | -5.3% (inactive)
52 | CC(=Nc1ccccc1)c1sc2ccccc2c1O | 2% (inactive)
53 | COC(=O)CCCC1=CC2=C(c3ccccc3)C(=O)C(C)(OC(=O)C3CCCC3)C(=O)C2=CN1CCN1CCOCC1 (stereo not given) | -3.1% (inactive)
54 | CCOC(=O)NC(=O)C(=CNc1cccc(OC)c1)C(=O)NC(=O)OCC | -7.5% (inactive)
55 | CC1Sc2ccc(S(=O)(=O)CCC(=O)NC3CCCC(C)C3C)cc2NC1=O (stereo not given) | -6.7% (inactive)
56 | O=C(NC1CCCCCC1)C(=O)NC1CCCC1 | -2.9% (inactive)
57 | CSCC[C@H](NC(=O)Nc1cccc(Br)c1)C(=O)O | -3.3% (inactive)
58 | COc1ccc(CNC(=O)c2cc(-c3cc(C)cc(C)c3O)n[nH]2)cc1 | 4% (inactive)
59 | O=C(CN1C(=O)NC2(CCc3ccccc3C2)C1=O)Nc1ccc(F)cc1 (stereo not given) | 2% (inactive)
60 | O=C(c1ccc2c(c1)OCO2)N1CCC2(CC1)Oc1ccc(Cl)cc1C(=O)C21CC(c2ccccc2)=NO1 (stereo not given) | 5.7% (inactive)
